# Assays:
# [1] = test system: Human papillomavirus type 1a protein E7 (residues 44-93); assay: HPV1a E7 fragment binders on microarrays, primary screen, biochemical, small-molecule microarray, residues 44-93, 635 nm fluorescence (AID 1108); details: small-molecule microarray binding, fluorescence 635 nm; higher = more signal;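 further: E7 fragment applied at 1 µg/mL in TBST for 1 h at 4 C; score combines spot fluorescence with its signal to noise ratio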
# [2] = modulators of HCV replicon luciferase signal, primary screen, HCV replication inhibitor project, Huh7 cells, luciferase reporter (AID 1109); details: 48 h, higher = more signal;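 further: huh7 hepatoma cells harbouring a luciferase neomycin HCV replicon reporter; luciferase luminescence as measure of HCV replicon replication; test concentration not given here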
# [3] = biological target: Left-right determination factor 2 (Homo sapiens) (UniProt O00292); assay: LEFTY2 binders on small-molecule microarrays, primary screen, biochemical, small-molecule microarray, 635 nm fluorescence scan (AID 1110); details: LEFTY2 binding, higher = more signal
# Chain of Left-right determination factor 2 (Homo sapiens) (O00292 whole entry, looked up): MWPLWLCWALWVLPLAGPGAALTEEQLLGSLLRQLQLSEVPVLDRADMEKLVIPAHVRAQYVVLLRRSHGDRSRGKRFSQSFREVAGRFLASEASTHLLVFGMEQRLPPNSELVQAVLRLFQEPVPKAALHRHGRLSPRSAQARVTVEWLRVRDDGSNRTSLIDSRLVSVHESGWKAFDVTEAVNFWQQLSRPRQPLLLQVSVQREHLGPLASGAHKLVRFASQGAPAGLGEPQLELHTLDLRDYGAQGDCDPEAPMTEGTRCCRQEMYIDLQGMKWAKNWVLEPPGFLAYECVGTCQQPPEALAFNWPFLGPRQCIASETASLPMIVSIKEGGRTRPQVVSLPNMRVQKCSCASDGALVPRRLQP
# [4] = biological target: Calmodulin-1 (Homo sapiens) (UniProt P0DP23); assay: CALM1 binders on microarrays, EGTA buffer, profiling panel, biochemical, small-molecule microarray, Cy5-labelled CALM1 (AID 1111); details: Cy5-CALM1 binding fluorescence, higher = more signal;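 further: labelled calmodulin applied in Tris saline Tween buffer holding calcium plus EGTA and DTT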
# [5] = biological target: Calmodulin-1 (Homo sapiens) (UniProt P0DP23); assay: calcium-bound CALM1 binders on microarrays, profiling panel, artefact control for SMM control-protein annotation, biochemical, small-molecule microarray, Cy5-labelled CALM1, plus calcium (AID 1112); details: Cy5-CALM1 binding fluorescence, higher = more signal;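 further: score merges spot fluorescence with signal to noise from triplicate slides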
# [6] = small-molecule microarray binders of probe aWnt5a, primary screen, biochemical, biotinylated probe, 635/667 nm fluorescence (AID 1113); details: higher = more signal;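 further: score merges 667 nm fluorescence intensity with signal-to-noise per printed feature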
# [7] = small-molecule microarray binders of probe aShh, primary screen, biochemical, biotinylated probe, 635/667 nm fluorescence (AID 1114); details: higher = more signal;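 further: probe is biotin-labelled aShh protein from a stem cell growth factor screen; measures binding of labelled protein to compounds printed on the slide; score merges feature fluorescence at 667 nm with signal-to-noise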
# [8] = small-molecule microarray binders of probe aNog, primary screen, biochemical, biotinylated probe, 635/667 nm fluorescence (AID 1115); details: higher = more signal;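 further: probe is biotinylated aNog protein used at 0.15 µg/mL for 1 h at 4 C; z-score combines 667 nm fluorescence of each spot with its signal to noise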
# [9] = biological target: Torsin-1A-interacting protein 1 (Homo sapiens) (UniProt Q5JTV8); assay: LAP1 binders from COS7 cell lysate, primary screen, small-molecule microarray, 635/667 nm fluorescence (AID 1116); details: COS7-hLAP1 lysate binding, 635 nm fluorescence, higher = more signal
# Chain of Torsin-1A-interacting protein 1 (Homo sapiens) (Q5JTV8 whole entry, looked up): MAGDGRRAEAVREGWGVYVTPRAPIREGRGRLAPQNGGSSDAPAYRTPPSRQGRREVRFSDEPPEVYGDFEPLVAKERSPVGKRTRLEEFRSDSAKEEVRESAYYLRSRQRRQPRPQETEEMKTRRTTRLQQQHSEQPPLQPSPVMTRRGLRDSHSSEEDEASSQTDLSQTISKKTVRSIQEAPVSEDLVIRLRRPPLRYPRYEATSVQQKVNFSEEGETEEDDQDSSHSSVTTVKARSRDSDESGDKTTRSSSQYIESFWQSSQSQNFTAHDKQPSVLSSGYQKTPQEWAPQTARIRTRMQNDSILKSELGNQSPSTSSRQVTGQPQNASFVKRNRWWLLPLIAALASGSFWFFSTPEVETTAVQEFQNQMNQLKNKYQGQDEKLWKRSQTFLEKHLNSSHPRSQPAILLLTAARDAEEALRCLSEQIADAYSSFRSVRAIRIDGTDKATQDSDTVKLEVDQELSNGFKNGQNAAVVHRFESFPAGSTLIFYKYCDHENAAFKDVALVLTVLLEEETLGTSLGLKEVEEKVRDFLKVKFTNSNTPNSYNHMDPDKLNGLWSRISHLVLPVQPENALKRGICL
# [10] = biological target: Alpha-bungarotoxin (Bungarus multicinctus) (UniProt P60615); assay: alpha-bungarotoxin binders on microarray, profiling panel, artefact control for SMM control protein annotation, biochemical, small-molecule microarray, Alexa647 label, 635/667 nm fluorescence (AID 1117); details: alpha-BTX-A647 binding fluorescence, higher = more signal
# Chain of Alpha-bungarotoxin (Bungarus multicinctus) (P60615 whole entry, looked up): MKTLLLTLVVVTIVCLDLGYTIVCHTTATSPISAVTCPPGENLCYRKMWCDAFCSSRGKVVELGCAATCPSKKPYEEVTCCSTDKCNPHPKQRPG
SMILES,composite z-score [1],z-score [2],composite z-score [3],composite z-score [4],composite z-score [5],composite z-score [6],composite z-score [7],composite z-score [8],composite z-score [9],composite z-score [10]
CC=CC(O)C1C=CC2C(=O)N(C)C(=O)C2N1N(c1ccccc1)c1ccccc1 (stereo not given),-1.28,-0.332,0.36,-0.54,-1.3,-0.104,-0.0769,-0.0281,1.13,0.721
O=C(CS)NCCCCCNC(=O)[C@H]1C[C@H]2C(=O)NCC(=O)N2[C@H]1c1ccc(O)cc1,-1.12,0.464,-0.55,-0.0906,-0.0879,-0.256,-0.214,-0.175,-0.736,-0.129
Cc1ccc([C@H]2C(C(=O)O)=CCN2S(=O)(=O)c2ccc(C)cc2)cc1,0.964,-1.02,-0.441,0.659,0.261,-0.001,-0.0709,-0.333,1.54,0.705
COC(=O)[C@@]1(Cc2ccc(OC)cc2)[C@H]2c3cc(C(=O)N4CCCC4)n(CCCNc4ncc(C(F)(F)F)cc4Cl)c3C[C@H]2CN1C(=O)c1ccccc1,0.958,-2.32,0.0792,1.33,0.74,0.901,0.76,-0.447,-0.0323,0.884
COCCCNC(=O)[C@@]1(Cc2ccccc2)N=C(c2ccc(OCCCO)cc2)O[C@H]1c1ccccc1CN=[N+]=[N-],0.596,-2.86,0.0508,2.14,0.451,0.0445,0.496,1.36,2.35,2.23
COC(=O)c1c(CC[C@@H](CO)NC(=O)NCCc2c[nH]c3ccccc23)oc(C(=O)Cc2ccccc2)c1C(=O)OC,0.465,-1.16,0.353,-0.103,-0.46,0.0657,-0.0011,-0.33,0.385,-0.172
O=C(NCCN1CCOCC1)[C@@H]1c2ccccc2C(=O)N(Cc2cc(C(F)(F)F)cc(C(F)(F)F)c2)[C@H]1c1ccc(CO)cc1,1.35,-1.16,-0.775,-0.253,-0.198,-0.0161,0.123,0.0763,-0.729,2.1
COCCCNC(=O)[C@@H]1c2ccccc2C(=O)N(Cc2ccccc2OC)[C@H]1c1ccc(CO)cc1,0.889,-1.96,-0.0144,0.349,0.392,0.0279,-0.0035,-0.136,1.62,0.117
C#CCNCc1ccccc1,0.297,0.141,0.689,-0.389,-0.163,-0.213,-0.291,-0.213,0.195,0.34
CC(C)NC(=O)[C@@]1(Cc2ccccc2I)c2ccccc2C(=O)N(Cc2ccccc2Cl)[C@H]1c1ccc(CO)cc1,1.37,-1.97,0.45,0.789,-0.129,0.0077,0.0062,0.0139,0.795,1.28
C=C(CCCC)/C(=C/C[C@H](OC(C)=O)c1ccc(OCCO)cc1)c1cnc2ccccc2c1,1.43,-2.43,0.52,-0.185,-0.378,-0.101,-0.0035,-0.483,0.491,1.85
COCCCNC(=O)[C@@]1(Sc2ccc(C)cc2)CC(=O)N(Cc2ccccc2Cl)[C@@H]1c1ccc(CO)cc1,1.36,-1.75,0.585,0.532,-0.184,0.0706,0.275,-0.205,0.566,1.25
CN1C(=O)C2C=CC(C(O)c3ccccc3)N(N3CCCCC3)C2C1=O (stereo not given),0.876,-0.379,-0.203,0.0777,-0.102,0.28,0.108,-0.52,0.411,0.464
NC(=O)[C@@]1(Cc2ccccc2)N=C(c2ccc(OCCCO)cc2)O[C@H]1c1ccccc1,-1.02,-0.605,-0.949,1.19,1.2,-0.11,0.629,1.06,3.1,-0.387
C[N+](C)(C)CCCC[C@@H]1NC(=O)[C@@H]2C[C@H](C(=O)NCCCCCN)[C@H](c3ccc(O)cc3)N2C1=O,1.34,0.0633,1.24,2.08,1.12,0.0775,-0.167,1.57,1.29,2.13
CCCCCCc1nc(-c2ccc(-c3ccc(Cl)c(Cl)c3)o2)c(C)c2c1[Si](C(C)C)(C(C)C)OC2,-0.121,-1.46,-0.127,0.18,0.45,-0.124,-0.123,-0.124,-0.196,0.354
COCC(=C=CC[C@H](O)c1cccc(OCCO)c1)C[C@H](O)c1cc(Cl)cc(Cl)c1O,1.37,-0.566,0.578,-0.0781,-0.821,-0.0478,0.0639,-0.328,1.12,0.0872
CCCC(=O)N(CCc1c[nH]c2ccccc12)[C@@H]1CC(C(=O)NCCO)=C[C@H](Oc2c(I)cc(CO)cc2OC)[C@H]1O,0.434,0.354,0.362,-0.0781,-0.36,-0.129,-0.221,-0.234,0.0957,-0.0162

SMILES,composite z-score [1],z-score [2],composite z-score [3],composite z-score [4],composite z-score [5],composite z-score [6],composite z-score [7],composite z-score [8],composite z-score [9],composite z-score [10]
CN1C(=O)C2C=CC(C(O)c3c(F)cccc3Cl)N(NC(=O)OC(C)(C)C)C2C1=O (stereo not given),1.3,-0.28,-0.0662,2.03,0.498,0.0718,-0.167,1.46,2.03,1.35
COC(=O)[C@H](Cc1ccccc1)N[C@H](/C=C/C1CC1)[C@@H](O)Cc1ccccc1,-0.636,-1.02,-0.276,-0.595,-1.08,-0.237,0.14,-0.34,0.627,-0.696
C=C(CCCC)/C(=C/C[C@H](OC(=O)c1ccncc1)c1ccc(OCCO)cc1)c1cc(C(=O)OC)ccc1OC,1.09,-2.01,0.318,0.226,0.176,0.0491,0.216,-0.158,1.26,0.378
O=C1[C@H]2C=C(Br)[C@H](C[C@@H]2OCCCCCCO)[C@@]12CO2,-1.01,-3.2,-0.057,-0.714,-1.44,-0.006,-0.106,-0.234,0.0589,-1.17
CCCCCN1CC=CC23O[C@@H]4C=CCOC(=O)[C@@H]4[C@H]2C(=O)N(C(C)CO)[C@@H]3C1=O (stereo not given in full),-0.967,1.01,-1.39,-0.0225,-0.0583,-0.176,-0.0146,1.04,-0.901,-0.394
CCC(CC)C(O)C1C=CC2C(=O)N(c3ccccc3)C(=O)C2N1Nc1ccccc1 (stereo not given),1.29,0.372,0.0874,1.58,0.415,0.216,-0.16,2.01,0.671,1.02
COC(=O)[C@@]1(Cc2ccccc2)[C@H]2c3cc(C(=O)N(C)C)n(Cc4ccc(OC)c(OC)c4)c3C[C@H]2CN1C(=O)c1ccccc1,1.46,-2.35,-0.394,1.71,0.873,0.229,0.187,2.35,1.1,1.07
CO[C@H]1O[C@H](CO)[C@@H](OC(=O)Nc2ccccc2)[C@@H]2OC(=O)[C@@H](Cc3ccc4ccccc4c3)C/C=C/C[C@H](Cc3ccc4ccccc4c3)C(=O)O[C@@H]12,0.601,-2.92,0.0985,0.697,-0.56,-0.006,-0.237,1.3,1.72,0.322
O=C1C2C=CC(C(O)c3ccc4c(c3)OCO4)N(Nc3ccc([N+](=O)[O-])cc3)C2C(=O)N1c1ccccc1 (stereo not given),1.12,-0.133,0.219,-0.182,-0.429,-0.0445,-0.0968,-0.418,-0.181,0.177
CCCNC(=O)[C@@]1(Sc2ccc(C)cc2)CC(=O)N(Cc2ccccc2C(F)(F)F)[C@@H]1c1ccc(CO)cc1I,1.38,-1.91,-0.0375,-0.214,-0.611,-0.0519,0.0639,0.134,0.332,1.62
COCCOC(=O)N1C(=O)[C@@]2(c3cc(C#CC4(O)CCCCCC4)ccc31)[C@H](C(=O)Nc1nc3ccccc3s1)[C@H]1C(=O)O[C@H](c3ccccc3)[C@H](c3ccccc3)N1[C@@H]2c1ccccc1OCCO,-0.441,-1.66,0.555,1.71,0.926,-0.0165,0.321,0.546,0.547,2.37
COCCCNC(=O)[C@]1(Cc2ccccc2)N=C(c2ccc(OCCCO)cc2)O[C@@H]1c1ccccc1CN=[N+]=[N-],0.128,-2.18,-0.254,1.02,0.562,0.116,0.585,0.918,2.48,0.315
CC(C)Cc1ccc(CN2CC[C@@H](N)C2)cc1,-2.06,-4.41,-0.669,-0.387,0.36,-0.274,-0.147,0.023,-1.24,-0.118
C=CCN1Cc2ccccc2[C@@H]2OC(c3ccc(OCCCO)cc3)=N[C@]2(CCS(=O)(=O)c2ccccc2)C1=O,1.33,-1.48,0.954,0.804,-0.321,-0.0009,0.377,0.714,1.58,1.42
COC(=O)c1c2oc(c1C(=O)OC)C(=O)NC1(CCCCC1)c1cn(nn1)C[C@H](Cc1ccccc1)NC(=O)N[C@H](CO)CC2,0.973,-0.791,0.23,0.0166,-0.396,-0.0955,-0.237,-0.321,0.227,0.531
O=C(O)[C@H]1C[C@H]2C(=O)N3CCC[C@H]3C(=O)N2[C@H]1c1ccc(O)cc1,-0.124,0.253,-2.21,-0.342,0.123,-0.202,-0.348,-0.216,0.319,-1.55
CCCC[C@H]1C[C@@H]1[C@@H]1N(P(=O)(c2ccccc2)c2ccccc2)C[C@@](O)(c2ccccc2)CC12CC2,0.713,-2.71,-1.06,1.96,1.03,0.145,0.149,-0.753,0.727,0.217
COc1cc2c(cc1O)C(c1cccs1)N(Cc1ccc([N+](=O)[O-])o1)CC2 (stereo not given),0.665,-0.213,-0.333,1.5,0.33,-0.0303,0.155,1.19,-0.194,0.766
